25 molecules from PubChem BioAssay (Tox21) can be followed below.

The target of assay [1] is Nuclear receptor subfamily 1 group I member 2 (Homo sapiens) (UniProt O75469). In words: Human pregnane X receptor (PXR) small molecule agonists, qHTS assay (AID 1346982). Also: nearly all actives have a fitted effect of over 35% in size. Also: potency is read from the fitted curve at half-maximal effect. Put shortly: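 Tox21 qHTS; PXR-Luc HepG2; compounds pinned from DMSO; 24 hr, 37 C; ONE-Glo luciferase detection, 30 min room temperature.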
Chain of Nuclear receptor subfamily 1 group I member 2 (Homo sapiens) (O75469 whole entry, looked up): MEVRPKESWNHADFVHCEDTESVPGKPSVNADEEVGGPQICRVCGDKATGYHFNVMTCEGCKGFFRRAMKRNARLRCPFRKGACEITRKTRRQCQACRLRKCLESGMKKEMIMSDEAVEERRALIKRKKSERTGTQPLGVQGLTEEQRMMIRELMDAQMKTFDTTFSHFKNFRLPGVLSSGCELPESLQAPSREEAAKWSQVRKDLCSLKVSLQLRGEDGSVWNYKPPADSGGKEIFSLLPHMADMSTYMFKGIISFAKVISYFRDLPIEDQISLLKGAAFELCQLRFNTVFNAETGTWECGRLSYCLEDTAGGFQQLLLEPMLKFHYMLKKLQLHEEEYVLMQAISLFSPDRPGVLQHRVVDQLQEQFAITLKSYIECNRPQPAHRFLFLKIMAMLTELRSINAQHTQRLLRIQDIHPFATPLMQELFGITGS
On the technique in general: Quantitative high-throughput screening tests each substance at several concentrations.

For assay [2], the target named is Nuclear receptor subfamily 1 group I member 2 (Rattus norvegicus) (UniProt Q9R1A7). Kind of assay: Rat pregnane X receptor (rPXR) activation by small molecules, qHTS assay (AID 1346983). Also: nearly all actives have a fitted effect of over 20% in size. The settings on record: rPXR luciferase reporter cells, One-Glo luminescence, 24 h; max activation: active compounds read high. In outline: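 Luminescent readout (One-Glo luciferase, 30 min room temperature) followed 24 hr compound treatment at 37 C of rPXR cells plated 2,000 per well and preincubated 5hr; qHTS format with compounds delivered in DMSO.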
Chain of Nuclear receptor subfamily 1 group I member 2 (Rattus norvegicus) (Q9R1A7 whole entry, looked up): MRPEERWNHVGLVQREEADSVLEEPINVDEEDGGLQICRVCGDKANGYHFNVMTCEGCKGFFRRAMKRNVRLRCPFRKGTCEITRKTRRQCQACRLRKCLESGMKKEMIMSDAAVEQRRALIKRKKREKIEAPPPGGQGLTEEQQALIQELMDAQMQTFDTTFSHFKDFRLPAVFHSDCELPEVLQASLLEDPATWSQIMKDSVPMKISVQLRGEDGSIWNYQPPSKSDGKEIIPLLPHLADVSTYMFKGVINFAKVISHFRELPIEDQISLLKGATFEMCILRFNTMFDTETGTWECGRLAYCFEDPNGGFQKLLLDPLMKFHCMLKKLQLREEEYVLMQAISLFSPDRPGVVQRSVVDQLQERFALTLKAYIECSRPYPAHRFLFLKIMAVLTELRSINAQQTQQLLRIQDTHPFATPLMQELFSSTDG

Assay [3] concerns the target Nuclear receptor subfamily 1 group I member 2 (Homo sapiens) (UniProt O75469). Kind of assay: CYP3A4 induction through human pregnane X receptor (PXR) by small molecules, qHTS assay (AID 1346984). Also: nearly all actives have a fitted effect of over 40% in size. Put shortly:
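Cells (DPX-2; HepG2 with PXR element plus CYP3A4-promoter luciferase) settled 5hr, then were treated 24hr at 37C. A 3hr, 3uM-final Luciferin-IPA step preceded luminescence measurement with One-Glo.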

Assay [4] has the same target. In words: Human pregnane X receptor (PXR) activation by small molecules, qHTS assay (AID 1346985). Also: nearly all actives have a fitted effect of over 40% in size. Also: potency is read from the fitted curve at half-maximal effect. Put shortly:
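DPX-2 cells (HepG2 co-transfected with a PXR response element and a CYP3A4-promoter luciferase construct) were seeded at 2,000 per well, rested 5 hr at 37C, then exposed to DMSO-dissolved compounds for 24 hr. Activation was read as luciferase luminescence.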

The target of assay [5] is Cytochrome P450 2C19 (Homo sapiens) (UniProt P33261). Kind of assay: Cytochrome P450 Family 2 Subfamily C Member 19 (CYP2C19) small molecule antagonists: luciferase reporter qHTS assay (AID 1671197). Also: nearly all actives have a fitted effect of over 65% in size. Also: potency is read from the fitted curve at half-maximal effect. As to activity change, negative = inhibition: series mostly up to about 120 µM. In outline: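 Luminescent readout of CYP2C19 activity: luciferin product detected 20 min after adding detection reagent. Before that, compound and enzyme-substrate mix preincubated 10 min at room temperature; NADPH-regenerating system started a 1 h, 37C reaction. Ketoconazole as positive control.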
Chain of Cytochrome P450 2C19 (Homo sapiens) (P33261 whole entry, looked up): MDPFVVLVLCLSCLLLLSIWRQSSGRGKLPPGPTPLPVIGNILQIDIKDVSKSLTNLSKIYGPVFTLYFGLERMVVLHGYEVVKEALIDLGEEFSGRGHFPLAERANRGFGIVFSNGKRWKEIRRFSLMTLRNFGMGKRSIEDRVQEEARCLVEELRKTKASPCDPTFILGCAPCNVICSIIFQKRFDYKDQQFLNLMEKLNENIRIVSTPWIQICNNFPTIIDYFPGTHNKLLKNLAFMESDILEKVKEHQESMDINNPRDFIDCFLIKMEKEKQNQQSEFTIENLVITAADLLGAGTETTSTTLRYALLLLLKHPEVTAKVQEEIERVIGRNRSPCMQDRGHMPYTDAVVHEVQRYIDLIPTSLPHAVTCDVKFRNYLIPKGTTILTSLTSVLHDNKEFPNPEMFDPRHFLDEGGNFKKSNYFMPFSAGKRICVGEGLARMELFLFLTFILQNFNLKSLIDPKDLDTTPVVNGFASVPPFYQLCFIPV

Assay [6] deals with Cytochrome P450 2C9 (Homo sapiens) (UniProt P11712). Kind of assay: Cytochrome P450 Family 2 Subfamily C Member 9 (CYP2C9) small molecule antagonists: luciferase reporter qHTS assay (AID 1671198). Also: nearly all actives have a fitted effect of over 50% in size. Also: potency is read from the fitted curve at half-maximal effect. As to activity change, negative = inhibition: series mostly up to about 120 µM. In outline:
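Enzyme-substrate mix preincubated with compound 10 min at room temperature; reaction started with NADPH regeneration solution, 1 h 37C. Luminescent luciferin product read after 20 min detection reagent.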
On the technique in general: Reporter assays use an easily measured gene product as a stand-in for the process of interest.

The target of assay [7] is Voltage-gated inwardly rectifying potassium channel KCNH2 (Homo sapiens) (UniProt Q12809). Kind of assay: Human Ether-a-go-go-Related Gene (hERG) channel small molecule antagonists: fluorescence cell-based qHTS assay (AID 1671200). Also: nearly all actives have a fitted effect of over 50% in size. Also: potency is read from the fitted curve at half-maximal effect.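 As to activity change, negative = inhibition: hERG-expressing U2OS cells given a thallium stimulus after FluxOR II dye loading; series mostly up to about 77 µM.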 Put shortly: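 First, 1000 cells per well are seeded and cultured overnight at 37 C. Next, FluxOR II dye is loaded for 1 h at room temperature, protected from light. After 10 more minutes, stimulus is added and fluorescence is read.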
Chain of Voltage-gated inwardly rectifying potassium channel KCNH2 (Homo sapiens) (Q12809 whole entry, looked up): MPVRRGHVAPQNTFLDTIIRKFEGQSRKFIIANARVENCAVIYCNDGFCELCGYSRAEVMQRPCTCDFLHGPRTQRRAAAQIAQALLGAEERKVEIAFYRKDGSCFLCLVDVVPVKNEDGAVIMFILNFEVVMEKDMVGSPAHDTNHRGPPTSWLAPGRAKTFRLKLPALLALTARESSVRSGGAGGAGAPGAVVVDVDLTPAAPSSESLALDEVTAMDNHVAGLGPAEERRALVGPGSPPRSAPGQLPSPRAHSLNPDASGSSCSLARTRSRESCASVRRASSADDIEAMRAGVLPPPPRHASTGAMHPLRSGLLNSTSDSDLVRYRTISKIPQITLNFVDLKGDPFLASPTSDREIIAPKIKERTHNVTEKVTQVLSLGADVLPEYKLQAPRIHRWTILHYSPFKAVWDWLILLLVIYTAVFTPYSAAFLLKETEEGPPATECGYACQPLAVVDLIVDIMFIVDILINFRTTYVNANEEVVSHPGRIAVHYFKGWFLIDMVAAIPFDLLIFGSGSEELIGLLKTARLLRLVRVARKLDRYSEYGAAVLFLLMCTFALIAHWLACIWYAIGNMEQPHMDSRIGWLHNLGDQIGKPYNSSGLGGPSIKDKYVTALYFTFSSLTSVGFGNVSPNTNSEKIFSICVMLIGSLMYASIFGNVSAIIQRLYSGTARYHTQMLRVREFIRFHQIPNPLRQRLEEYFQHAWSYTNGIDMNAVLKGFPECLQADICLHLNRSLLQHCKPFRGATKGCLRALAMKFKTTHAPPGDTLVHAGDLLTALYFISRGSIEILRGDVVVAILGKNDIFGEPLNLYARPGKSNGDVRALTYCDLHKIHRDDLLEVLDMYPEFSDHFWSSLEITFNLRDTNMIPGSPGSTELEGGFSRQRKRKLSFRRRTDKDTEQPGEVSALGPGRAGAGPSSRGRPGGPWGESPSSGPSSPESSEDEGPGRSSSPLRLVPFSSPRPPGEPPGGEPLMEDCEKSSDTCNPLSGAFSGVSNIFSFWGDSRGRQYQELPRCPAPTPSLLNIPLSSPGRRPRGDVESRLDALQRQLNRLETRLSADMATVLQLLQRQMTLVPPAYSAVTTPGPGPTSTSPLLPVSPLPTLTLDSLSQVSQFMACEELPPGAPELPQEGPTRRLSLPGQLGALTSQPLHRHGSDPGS
(In general: Block of hERG is tested as a sign of cardiac risk.)

Assay [8] addresses Cytochrome P450 2D6 (Homo sapiens) (UniProt P10635). In words: Cytochrome P450 Family 2 Subfamily D Member 6 (CYP2D6) small molecule antagonists: luciferase reporter qHTS assay (AID 1671196). Also: nearly all actives have a fitted effect of over 50% in size. Also: potency is read from the fitted curve at half-maximal effect. As to activity change, negative = inhibition: series mostly up to about 120 µM. In outline: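 Room-temperature luminescent CYP2D6 activity assay: compound preincubated 10 min with enzyme–substrate mix, NADPH-initiated reaction 1 h, detection reagent 20 min before reading.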

For assay [9], the target named is Cytochrome P450 1A2 (Homo sapiens) (UniProt P05177). In words: Cytochrome P450 Family 1 Subfamily A Member 2 (CYP1A2) small molecule antagonists: luciferase reporter qHTS assay (AID 1671199). Also: nearly all actives have a fitted effect of over 50% in size. Also: potency is read from the fitted curve at half-maximal effect. As to activity change, negative = inhibition: series mostly up to about 120 µM. In outline: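 Room-temperature CYP1A2 reaction with proluciferin substrate: compounds added from DMSO, 10 min preincubation, NADPH regeneration for 1 h. Luciferin detection reagent then added; luminescence recorded as RLU.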
Chain of Cytochrome P450 1A2 (Homo sapiens) (P05177 whole entry, looked up): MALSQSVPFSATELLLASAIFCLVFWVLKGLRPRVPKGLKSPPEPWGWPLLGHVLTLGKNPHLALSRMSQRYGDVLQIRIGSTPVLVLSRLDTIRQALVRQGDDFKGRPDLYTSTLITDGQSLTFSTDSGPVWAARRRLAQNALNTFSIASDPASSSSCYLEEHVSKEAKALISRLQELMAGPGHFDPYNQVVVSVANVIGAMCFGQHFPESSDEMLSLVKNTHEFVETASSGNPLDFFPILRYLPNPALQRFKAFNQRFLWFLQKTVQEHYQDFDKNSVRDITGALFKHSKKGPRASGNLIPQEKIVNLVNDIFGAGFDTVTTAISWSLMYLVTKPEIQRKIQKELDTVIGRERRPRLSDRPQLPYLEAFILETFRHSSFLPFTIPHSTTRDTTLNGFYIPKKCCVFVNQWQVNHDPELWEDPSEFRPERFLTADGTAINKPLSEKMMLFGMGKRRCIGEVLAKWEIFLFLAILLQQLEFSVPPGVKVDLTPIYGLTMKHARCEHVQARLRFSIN

The target of assay [10] is Cytochrome P450 3A4 (Homo sapiens) (UniProt P08684). Kind of assay: Cytochrome P450 Family 3 Subfamily A Member 4 (CYP3A4) small molecule antagonists: luciferase reporter qHTS assay (AID 1671201). In outline: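 Enzyme and proluciferin substrate are mixed with test chemicals for 10 min, then NADPH regeneration system drives turnover for 1 h at room temperature. A detection reagent halts the reaction; luminescence after 20 min gives relative activity.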
Chain of Cytochrome P450 3A4 (Homo sapiens) (P08684 whole entry, looked up): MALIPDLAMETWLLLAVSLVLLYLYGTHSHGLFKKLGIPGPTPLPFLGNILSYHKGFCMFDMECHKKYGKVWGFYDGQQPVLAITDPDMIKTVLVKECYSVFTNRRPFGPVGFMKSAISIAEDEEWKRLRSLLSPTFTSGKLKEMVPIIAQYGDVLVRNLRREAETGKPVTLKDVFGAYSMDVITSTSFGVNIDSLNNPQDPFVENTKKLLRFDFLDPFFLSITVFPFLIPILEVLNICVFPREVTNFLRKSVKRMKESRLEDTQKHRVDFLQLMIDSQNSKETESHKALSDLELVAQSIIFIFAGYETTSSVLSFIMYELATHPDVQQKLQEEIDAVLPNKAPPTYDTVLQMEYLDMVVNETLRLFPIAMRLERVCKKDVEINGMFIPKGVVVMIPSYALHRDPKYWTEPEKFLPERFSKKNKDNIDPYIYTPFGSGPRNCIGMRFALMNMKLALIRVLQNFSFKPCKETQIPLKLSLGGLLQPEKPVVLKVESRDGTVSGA

Records with an inconclusive call do not appear. A number with no mark means an inactive call. The source made the active and inactive calls. Calls follow the shape of the dose curve; as a rule, active = well fitted curve in the direction sought with a large enough effect in the repeat runs; inconclusive = weak or mixed curves; inactive = no such curve, though single readings can be large; an effect the other way counts as inactive or inconclusive.
% is scaled to controls: 0 for no effect and ±100 for the full control effect.

Chain of Cytochrome P450 2D6 (Homo sapiens) (P10635 whole entry, looked up): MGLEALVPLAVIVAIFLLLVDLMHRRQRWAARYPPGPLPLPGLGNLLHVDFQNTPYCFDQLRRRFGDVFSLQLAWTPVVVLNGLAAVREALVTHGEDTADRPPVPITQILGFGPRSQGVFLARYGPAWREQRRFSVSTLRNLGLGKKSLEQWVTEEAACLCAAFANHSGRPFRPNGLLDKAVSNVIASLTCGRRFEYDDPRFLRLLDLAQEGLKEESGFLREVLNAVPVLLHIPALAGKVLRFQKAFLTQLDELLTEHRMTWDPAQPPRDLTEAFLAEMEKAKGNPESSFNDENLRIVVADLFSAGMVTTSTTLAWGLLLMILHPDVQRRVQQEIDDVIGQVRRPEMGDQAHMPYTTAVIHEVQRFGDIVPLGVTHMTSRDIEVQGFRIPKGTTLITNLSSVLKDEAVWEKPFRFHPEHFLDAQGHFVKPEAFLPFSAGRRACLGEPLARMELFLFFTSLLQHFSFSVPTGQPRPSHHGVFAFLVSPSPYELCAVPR
Chain of Cytochrome P450 2C9 (Homo sapiens) (P11712 whole entry, looked up): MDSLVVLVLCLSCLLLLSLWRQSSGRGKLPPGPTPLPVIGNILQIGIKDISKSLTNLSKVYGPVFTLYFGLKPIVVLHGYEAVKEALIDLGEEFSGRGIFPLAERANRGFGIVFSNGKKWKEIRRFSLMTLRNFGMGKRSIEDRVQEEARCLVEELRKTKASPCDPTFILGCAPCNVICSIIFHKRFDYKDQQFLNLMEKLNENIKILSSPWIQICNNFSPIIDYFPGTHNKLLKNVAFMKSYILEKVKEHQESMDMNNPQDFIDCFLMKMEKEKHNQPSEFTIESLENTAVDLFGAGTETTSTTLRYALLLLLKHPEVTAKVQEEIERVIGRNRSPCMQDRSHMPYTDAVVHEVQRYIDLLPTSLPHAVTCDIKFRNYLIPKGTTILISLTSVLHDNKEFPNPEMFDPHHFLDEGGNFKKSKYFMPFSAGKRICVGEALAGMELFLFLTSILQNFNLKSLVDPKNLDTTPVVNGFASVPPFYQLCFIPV

`COc1ccc(/C=N/NC(=O)c2ccncc2)cc1OC`: the Potency result in [1], in assay [4] and in [7] was “inactive” each time. Moreover, the max activation in assay [2] was -2.5%. The molecule was called inactive in assay [3]. Further, the Potency is 34.7 µM (active) in [5] and 17.4 µM (active) in [6].
`O=c1cc(O)c(Cl)c[nH]1`: the Potency entry in [1], in assay [4], in assay [8], in assay [5], in [6] and in [9] was “inactive” throughout. For the same molecule, the Potency result in assay [7] and in assay [10] was “inactive” throughout. The max activation in [2] was -3.03%. Moreover, in [3], the result was inactive.
As to `COc1cc2c3cc1Oc1cc(ccc1O)C[C@@H]1c4c(cc(OC)c(O)c4Oc4ccc(cc4)C[C@@H]3N(C)CC2)CC[N+]1(C)C`, the Potency result in assay [1], in assay [4], in assay [8], in assay [6], in assay [9] and in assay [10] was “inactive” each time. In addition, the max activation in assay [2] is -3.43%. For the same molecule, in assay [3], the molecule was called inactive.
For `CC(=O)N(CC(O)CO)c1c(I)c(C(=O)NCC(O)CO)c(I)c(C(=O)NCC(O)CO)c1I` (stereo not drawn), the Potency entry in assay [1], in [4], in assay [8], in assay [9], in [7] and in assay [10] was “inactive” throughout. Further, in assay [2], the max activation is -0.214%. The outcome in [3] was inactive.
Regarding `NC(=O)NC(=O)Cc1ccccc1`, the Potency entry in [1], in [4], in [8], in assay [5], in assay [6] and in [7] was “inactive” each time. For the same molecule, the Potency result in assay [10] is “inactive”. Further, the max activation in assay [2] was -4.53%. Besides, the result in assay [3] was inactive.
On to `COc1cc2c(Nc3ccc(Br)cc3F)ncnc2cc1OCC1CCN(C)CC1`, for which the Potency result in [1], in assay [8], in assay [5], in assay [6], in assay [7] and in [10] was “inactive” throughout. Also, the max activation in [2] is -20.7%. For the same molecule, the result in assay [3] was inactive. The Potency in assay [4] was 14.1 µM (active); in assay [9] it was 30.9 µM (active).
Take `Cc1c(C(C)C)c(=O)n(-c2ccccc2)n1C`: the Potency result in assay [1], in assay [4], in [6], in [9], in assay [7] and in assay [10] was “inactive” throughout. Also, the max activation in assay [2] was -1.17%. Further, the molecule was called inactive in assay [3]. The Potency in assay [5] is 43.6 µM (active).
Turning to `NCCc1ccn[nH]1`, the Potency result in assay [1], in [4], in [8], in assay [6], in [9] and in assay [7] was “inactive” each time. Further, the Potency entry in [10] is “inactive”. Besides, the max activation in [2] was -4.71%.
Turning to `Nc1ccc(S(=O)(=O)Nc2ccccn2)cc1`, the Potency entry in assay [1], in [4], in [8], in [5], in assay [6] and in [9] was “inactive” in each case. In assay [7], the Potency result is “inactive”. Also, in [2], the max activation was -1.43%. The molecule was classed as inactive in assay [3].
In the case of `OC(CCN1CCCCC1)(c1ccccc1)c1ccccc1`, the Potency entry in assay [1], in assay [6], in [9] and in assay [10] was “inactive” throughout. Moreover, the max activation in assay [2] is -1.14%. Moreover, the values for the Potency in [8] and in assay [7] were 1.38 µM (active) and 9.52 µM (active), respectively.
On to `O=c1[nH]c(=O)c2[nH]c(=O)[nH]c2[nH]1`, for which, in [1], the activation was -5.05% [at 8.39 µM]. For the same molecule, the max activation in assay [2] was -2.16%. Besides, in assay [3], the result was inactive. In addition, in assay [4], the Potency result was “inactive”. The activity change, negative = inhibition in [8] is -9.18% [at 10.5 µM]; in [5] it was -2.11% [at 10.5 µM]; in assay [6], 10.1% [at 10.5 µM]; in [9] it was -28.5% [at 10.5 µM]; in assay [7], -12.8% [at 6.97 µM]; in assay [10], 20% [at 10.5 µM].
For `O=C(CN1CCN(Cc2ccc3c(c2)OCO3)CC1)N1c2ccccc2Sc2ccccc21`, the Potency was 11.9 µM (active) in assay [1], 0.55 µM (active) in [8] and 15.5 µM (active) in [6]. Besides, in [2], the max activation was 6.39%. Also, in assay [3], the call was inactive. Further, in assay [9], the Potency entry was “inactive”.
For `CC(C)(CO)[C@@H](O)C(=O)NCCCO`, the Potency result in assay [1], in assay [4], in assay [8], in [6], in assay [9] and in [7] was “inactive” in each case. The Potency entry in assay [10] is “inactive”. Moreover, in [2], the max activation is -0.489%. The call in assay [3] was inactive.
In the case of `O=C1OC(=O)c2cc(Oc3ccc4c(c3)C(=O)OC4=O)ccc21`, the Potency result in assay [1], in assay [8], in assay [5], in [6], in [9] and in assay [7] was “inactive” in each case. Besides, the Potency result in assay [10] was “inactive”.
Consider `COc1cc([N+](=O)[O-])ccc1N`, for which the Potency entry in assay [1], in assay [8], in assay [5], in [6] and in [7] was “inactive” throughout. Further, in [9], the Potency was 22.4 µM (active).
In the case of `O=C(O)CCNC(=O)c1ccccc1`, the Potency entry in assay [1], in assay [8], in assay [5], in [6], in assay [9] and in [7] was “inactive” throughout. The Potency entry in assay [10] was “inactive”.
Take `CCCCOC(=O)C(=O)OCCCC`: the Potency result in [1], in assay [8], in [5], in assay [6], in assay [9] and in assay [7] was “inactive” throughout. The Potency entry in assay [10] was “inactive”.
Take `O=C1OC(=O)c2ccccc21`: the Potency result in [1], in [8], in assay [5], in assay [6], in [9] and in assay [7] was “inactive” each time. Further, the Potency entry in [10] was “inactive”.
In the case of `CC(=O)OC(C)(C)Cc1ccccc1`, the Potency entry in assay [1], in assay [8], in assay [5], in assay [6], in assay [9] and in assay [7] was “inactive” in each case. In assay [10], the Potency result is “inactive”.
Regarding `BrC/C=C/CBr`, the activation in [1] is -6.32% [at 19 µM]. The activity change, negative = inhibition in assay [8] was -5.12% [at 23.6 µM]; in assay [5], -2.14% [at 23.6 µM]; in assay [6], -9.58% [at 23.6 µM]; in [9] it was -13.1% [at 23.6 µM]; in assay [7], 3.44% [at 15.8 µM]; in assay [10] it was 0.976% [at 23.6 µM].
Take `C=C(C)C(=O)OC1CC(C)CC(C)(C)C1` (stereo not drawn): the Potency entry in assay [1], in [8], in assay [5], in [6], in [7] and in assay [10] was “inactive” throughout. Besides, the Potency in [9] was 31.7 µM (active).
For the molecule `CCCCCCCCCCCCCC(=O)OC`, the Potency entry in assay [1], in [8], in assay [5], in assay [6], in [9] and in assay [7] was “inactive” each time. Moreover, the Potency entry in [10] was “inactive”.
As for `O=CN1CCOCC1`, the Potency entry in assay [1], in assay [8], in assay [5], in assay [6], in [7] and in assay [10] was “inactive” throughout. Further, in assay [9], the Potency was 44.8 µM (active).
In the case of `COC(/C=C(\C)CCC=C(C)C)OC`, the Potency result in [1], in assay [8], in assay [5], in assay [6], in assay [9] and in assay [7] was “inactive” throughout. For the same molecule, in [10], the Potency entry is “inactive”.
Turning to `Cc1ccc(C(=O)C(=O)O)cc1C`, the Potency entry in assay [1], in assay [8], in assay [5], in assay [6], in [7] and in assay [10] was “inactive” in each case. Also, the Potency in assay [9] was 30.9 µM (active).
